We go through eight compounds from PubChem BioAssay (NCATS).

Where “and” joins values, the source holds several entries; their conditions need not be identical. Equal entries are not always repeated. Values without a mark were called inactive. Inconclusive results are not listed. Calls of active or inactive are those of the source. Unless noted, the call rests on the fitted dose curve; in most records, active means well fitted curve in the direction sought with a large enough effect; inconclusive means small, poorly fitted or top-dose-only effect, or another doubt; inactive means no such curve, though single readings can be large; an effect the other way counts as inactive or inconclusive.

Assay [1] can be described thus: AP1 Signaling Pathway (AID 357; active means well fitted curve in either direction with a large enough effect, not every such curve was filed as active;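 further: ME-180 reporter cells stimulated with EGF at its EC50 level; on the % scale 0 is the no-effect control and ±100 the full control effect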). To be noted: ME-180 AP-1-bla reporter, EGF-induced, beta-lactamase ratio, 5 h. In short, it runs like this:
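AP-1-bla ME-180 cells, Opti-MEM + 0.5% dialyzed FBS, plated overnight 37 °C. Cpd titration + EC50 EGF, 5 h 37 °C. CCF4 2.5 h RT; ex 405, em 460/530 ratio → %activity, AC50.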

Assay [2] in a line: NFAT Signaling Pathway (AID 444; active means well fitted curve in either direction with a large enough effect, not every such curve was filed as active;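 further: carbachol stimulus at about its EC50 of 1 µM final; on the % scale 0 is the no-effect control and ±100 the full control effect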). The settings on record: Jurkat NFAT-bla M1, carbachol, beta-lactamase ratio, 5 h. A digest of the protocol: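 Read-out: CCF4 FRET ratio (460 nm/530 nm) after 1 h RT dye loading, used for %activity and AC50 from titration series. Cells: Jurkat NFAT-β-lactamase/M1 line, treated with compound plus 1 uM carbachol for 5 h, 37 °C.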
The nature of assay [3]: Stat Signaling Pathway (AID 446; active means well fitted curve in either direction with a large enough effect, not every such curve was filed as active;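 further: ME-180 cervical cancer cells given 40 pM IL-6 alongside compound; SIE-controlled beta-lactamase reporter measured as 460/530 nm FRET emission ratio; on the % scale 0 is the no-effect control and ±100 the full control effect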). The settings on record: ME-180 (cervical carcinoma) SIE beta-lactamase reporter, IL-6 stimulated, 5 h. A digest of the protocol:
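Emission at 460 and 530 nm (excitation 405 nm) reports SIE-controlled beta-lactamase in ME-180 cells. Cells received compound with 40 pM IL-6 for 5 hrs at 37 C; data scaled between 300 pM IL-6 and 125 nM JAK-inhibitor controls.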

The target in assay [4] is Glucocorticoid receptor (Homo sapiens) (UniProt P04150). Put plainly: GR-GFP Redistribution (AID 450;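 active means compounds whose dose series gives a full or clear partial fitted curve of increased nuclear translocation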; further: potency means the concentration at half of the fitted maximal effect). The settings on record: U2OS GR-GFP nuclear translocation, laser cytometry, 2 h.
Sequence of Glucocorticoid receptor (Homo sapiens) (P04150 whole entry, looked up): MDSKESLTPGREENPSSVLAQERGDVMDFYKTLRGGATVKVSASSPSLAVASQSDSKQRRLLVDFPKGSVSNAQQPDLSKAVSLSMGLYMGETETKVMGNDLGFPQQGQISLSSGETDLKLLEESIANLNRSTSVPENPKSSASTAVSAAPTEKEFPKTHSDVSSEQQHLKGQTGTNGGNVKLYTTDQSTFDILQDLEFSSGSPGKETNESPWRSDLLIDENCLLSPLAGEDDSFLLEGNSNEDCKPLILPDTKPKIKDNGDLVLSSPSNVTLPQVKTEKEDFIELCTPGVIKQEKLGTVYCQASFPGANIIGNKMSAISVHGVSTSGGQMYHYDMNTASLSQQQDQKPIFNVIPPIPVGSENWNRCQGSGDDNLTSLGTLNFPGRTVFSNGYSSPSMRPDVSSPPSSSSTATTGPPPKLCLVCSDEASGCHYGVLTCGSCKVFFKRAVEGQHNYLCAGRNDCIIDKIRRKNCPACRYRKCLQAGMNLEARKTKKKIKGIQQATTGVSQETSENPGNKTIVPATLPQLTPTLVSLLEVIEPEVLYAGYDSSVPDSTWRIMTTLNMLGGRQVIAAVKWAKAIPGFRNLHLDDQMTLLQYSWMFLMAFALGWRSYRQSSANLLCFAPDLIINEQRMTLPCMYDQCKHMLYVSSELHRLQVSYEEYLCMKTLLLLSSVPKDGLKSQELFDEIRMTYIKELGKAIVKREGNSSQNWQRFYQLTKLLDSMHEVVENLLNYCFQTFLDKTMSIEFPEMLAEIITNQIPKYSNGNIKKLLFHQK
Assay [5] has the same target. Put plainly: GR-EFC Redistribution (AID 451; calls by dose curve; further: potency means the concentration at half of the fitted maximal effect). The settings on record: CHO-K1 GR-EFC translocation, beta-gal luminescence, 2 h. In short, it runs like this:
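Translocation of GR-ED fusion to nuclear EA restores b-gal, read by luminescence after 1 h room-temperature detection. Engineered CHO-K1 biosensor cells, 1,000/well, exposed 2 h at 37 C to titrations up to 46 uM final.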

Assay [6] has as its target Mitogen-activated protein kinase 10 (Mus musculus) (UniProt Q61831). Briefly: JNK3 AlphaScreen Assay (AID 530; active means well fitted curve in either direction with a large enough effect, not every such curve was filed as active;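 further: kinase came from lysate of stimulated human HepG2 cells; signal reports phosphorylation of biotinylated GST-cJun 1-79 at Ser73 with 10 µM ATP; on the % scale 0 is the no-effect control and ±100 the full control effect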). The settings on record: JNK3 lysate, c-Jun phosphorylation; series mostly up to 57.1 µM. A digest of the protocol:
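Kinase buffer: 20 mM Tris-HCl pH 7.6, 10 mM MgCl2, 1 mM DTT, 0.1 mM Na3VO4, 0.01% Tween-20; ATP 10 uM. Substrate biotin-GST-cJun(1-79), enzyme from activated HepG2 lysates. Detection by Ser73 phospho-antibody AlphaScreen.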

The target in assay [7] is 3',5'-cyclic-AMP phosphodiesterase 4B (Homo sapiens) (UniProt Q07343). Briefly: qHTS Assay for Inhibitors of PDE-IV (AID 607; active means well fitted activation curve with a large enough effect in the main read-out, with a control signal flat, not every such curve was filed as active; further: % of control where 0% means no effect). To be noted: HEK293 ACTOne CNG channel cells, membrane potential fluorescence; series mostly up to 22.9 µM. In short, it runs like this: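 The readout is membrane depolarisation from a cAMP-sensing CNG channel, detected with a potential dye at ex 535/em 590. Cells were HEK293-derived (endogenous PDE-IV) at 1000 cells/well, titrated up to 22.9 uM final.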
Sequence of 3',5'-cyclic-AMP phosphodiesterase 4B (Homo sapiens) (Q07343 whole entry, looked up): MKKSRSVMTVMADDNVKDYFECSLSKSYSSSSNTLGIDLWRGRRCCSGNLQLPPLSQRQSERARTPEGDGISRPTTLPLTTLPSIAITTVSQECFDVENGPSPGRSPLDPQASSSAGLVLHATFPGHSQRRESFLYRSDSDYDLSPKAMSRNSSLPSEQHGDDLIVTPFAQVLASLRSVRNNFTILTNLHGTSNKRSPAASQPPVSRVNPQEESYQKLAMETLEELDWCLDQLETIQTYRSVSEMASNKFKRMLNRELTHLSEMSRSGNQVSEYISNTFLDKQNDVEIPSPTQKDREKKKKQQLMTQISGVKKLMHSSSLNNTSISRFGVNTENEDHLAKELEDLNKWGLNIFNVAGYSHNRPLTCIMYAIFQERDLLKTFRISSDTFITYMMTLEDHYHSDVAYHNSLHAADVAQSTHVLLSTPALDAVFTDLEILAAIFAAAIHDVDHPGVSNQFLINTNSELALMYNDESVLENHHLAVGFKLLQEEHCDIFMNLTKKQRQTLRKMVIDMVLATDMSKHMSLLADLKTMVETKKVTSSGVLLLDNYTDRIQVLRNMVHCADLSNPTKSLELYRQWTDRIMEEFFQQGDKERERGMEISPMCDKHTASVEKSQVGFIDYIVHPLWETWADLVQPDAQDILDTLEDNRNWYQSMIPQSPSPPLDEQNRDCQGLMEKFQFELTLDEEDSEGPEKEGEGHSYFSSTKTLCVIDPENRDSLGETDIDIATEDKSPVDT
Background: In qHTS, concentration-response curves come from the screen itself.

Assay [8] addresses DNA dC->dU-editing enzyme APOBEC-3G (Homo sapiens) (UniProt Q9HC16). Briefly: qHTS for inhibitors of Vif-A3G interactions: Validation (AID 588379). Further: 0% is about no effect. To be noted: Vif-A3G protein interaction assay; series mostly up to 46.1 µM. A digest of the protocol: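 Yellow fluorescence (Ex 488, Em 500-530) of Vif-coexpressing HeLa A3G-eYFP cells, scanned by Acumen cytometer, reports blocked A3G degradation. Cells plated at 700/well overnight at 37 deg C before compound addition, then a further overnight compound incubation at 37 deg C.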

The test system of assay [9] is Zika virus NS2B-NS3 protease. Briefly: Primary screen GU AMC qHTS for Zika virus inhibitors (AID 1347154).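 Further: 0% = no-inhibitor control and -100% = no-enzyme control; nearly all actives have a fitted effect of over 70% in size.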 To be noted: Zika NS2B-NS3 unlinked protease, AMC fluorogenic substrate; series mostly up to 54.1 µM. A digest of the protocol: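 Fluorogenic AMC-substrate cleavage by noncovalent NS2B-NS3 protease complex (25 nM, pH 8.0 Tris buffer with Tween 20) followed for 15 minutes at room temperature (~20% conversion). Percent inhibition from ex340/em450 signal change, fitted by 4-parameter Hill equation.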

A short description of assay [10]: Primary qHTS for small molecule stabilizers of the endoplasmic reticulum resident proteome: Secreted ER Calcium Modulated Protein (SERCaMP) assay (AID 1508630). Further: on the % scale 0 is the no-effect control and ±100 the full control effect. To be noted: SH-SY5Y GLuc-SERCaMP (Gaussia luciferase released on ER calcium loss) secretion, thapsigargin, luminescence; series mostly up to 38.4 µM. A digest of the protocol:
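The SH-SY5Y reporter protocol was run at 3 concentrations up to 38.3 uM (primary) or 11 concentrations (follow-up): 16 h compound, 100 nM thapsigargin for 4 h, then extracellular luciferase luminescence.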

Assay [11] has as its target Cytochrome P450 1A2 (Homo sapiens) (UniProt P05177). Briefly: p450-cyp1a2 (AID 410; calls by dose curve; further: potency means the concentration at half of the fitted maximal effect;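 on activity change, negative = inhibition: -100% = full effect of reference inhibitor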). To be noted: recombinant CYP1A2, luciferin-ME demethylation, luminescence; series mostly up to 57 µM. In short, it runs like this: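 Read-out is luminescence from luciferin produced by CYP1A2 demethylation of Luciferin-ME (100uM, at Km). Detection reagent stopped the 60 min NADPH-dependent reaction; signals were normalized to 57 uM furafylline.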

For assay [12], the target named is Ubiquitin carboxyl-terminal hydrolase 1 (Homo sapiens) (UniProt O94782). Put plainly: Inhibitors of USP1/UAF1: Pilot qHTS (AID 504865).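 Further: rhodamine fluorescence freed from ubiquitin-rhodamine substrate followed over time; top concentration of the series differs between compounds; on the % scale 0 is the no-effect control and ±100 the full control effect; nearly all actives have a fitted effect of over 35% in size.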 The settings on record: purified USP1/UAF1, Ub-rhodamine cleavage fluorescence; series mostly up to 114 µM. In short, it runs like this:
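USP1/UAF1 complex (1nM) preincubated with compound 15 min at room temperature, then Ub-Rho substrate (150nM final) added. Fluorescence read kinetically at 480/540 nm, 6 reads every 60 seconds. Buffer: 50mM HEPES pH 7.8, 0.5mM EDTA, 0.1 mg/ml BSA, 1mM TCEP, 0.01% Tween-20.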

For assay [13], the target named is Guanine nucleotide-binding protein G(i) subunit alpha-1 (Homo sapiens) (UniProt P63096). Put plainly: qHTS Assay for Inhibitors of RGS12 GoLoco Motif Activity (Green Fluorophore) (AID 879).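 Further: 0% = labeled peptide with Gαi1 and full inhibition = labeled peptide alone without protein; negative values mean loss of peptide binding seen as reduced polarization.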 The settings on record: Galphai1/FITC-RGS12 GoLoco peptide, fluorescence polarization; series mostly up to 57.1 µM. A digest of the protocol: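 A drop in FITC polarization marked displacement of the FITC-tagged RGS12 GoLoco peptide (10 nM) from Gαi1 (50 nM). Compounds were incubated 10 min at room temperature in Tris pH 7.5 buffer containing 150 mM NaCl, 0.1 mM GDP and 0.05% NP40; unlabeled peptide titration served as control.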
Sequence of Guanine nucleotide-binding protein G(i) subunit alpha-1 (Homo sapiens) (P63096 whole entry, looked up): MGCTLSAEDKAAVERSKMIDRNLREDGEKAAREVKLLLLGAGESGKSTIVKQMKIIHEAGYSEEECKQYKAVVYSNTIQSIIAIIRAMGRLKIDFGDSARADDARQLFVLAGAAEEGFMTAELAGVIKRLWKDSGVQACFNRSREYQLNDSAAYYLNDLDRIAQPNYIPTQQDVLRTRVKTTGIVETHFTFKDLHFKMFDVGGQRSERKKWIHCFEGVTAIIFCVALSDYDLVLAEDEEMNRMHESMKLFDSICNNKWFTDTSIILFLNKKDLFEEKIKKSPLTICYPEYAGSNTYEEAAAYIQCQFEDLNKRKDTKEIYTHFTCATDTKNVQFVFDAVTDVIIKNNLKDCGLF

Assay [14] deals with Pyruvate kinase (Leishmania mexicana) (UniProt Q27686). Briefly: qHTS Validation Assay for Inhibitors of Leishmania Mexicana Pyruvate Kinase (AID 945).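 Further: 0% = DMSO only neutral control wells.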 To be noted: purified L. mexicana pyruvate kinase, enzyme activity, E451W mutant enzyme; series mostly up to 57.5 µM. In short, it runs like this: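 Pyruvate kinase activity of E451W LmPYK (0.2 nM) was followed as ATP output after 1 h at room temperature with 0.5 mM PEP and 0.1 mM ADP, detected by PKLight luminescence.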
Sequence of Pyruvate kinase (Leishmania mexicana) (Q27686 2-499 E452W): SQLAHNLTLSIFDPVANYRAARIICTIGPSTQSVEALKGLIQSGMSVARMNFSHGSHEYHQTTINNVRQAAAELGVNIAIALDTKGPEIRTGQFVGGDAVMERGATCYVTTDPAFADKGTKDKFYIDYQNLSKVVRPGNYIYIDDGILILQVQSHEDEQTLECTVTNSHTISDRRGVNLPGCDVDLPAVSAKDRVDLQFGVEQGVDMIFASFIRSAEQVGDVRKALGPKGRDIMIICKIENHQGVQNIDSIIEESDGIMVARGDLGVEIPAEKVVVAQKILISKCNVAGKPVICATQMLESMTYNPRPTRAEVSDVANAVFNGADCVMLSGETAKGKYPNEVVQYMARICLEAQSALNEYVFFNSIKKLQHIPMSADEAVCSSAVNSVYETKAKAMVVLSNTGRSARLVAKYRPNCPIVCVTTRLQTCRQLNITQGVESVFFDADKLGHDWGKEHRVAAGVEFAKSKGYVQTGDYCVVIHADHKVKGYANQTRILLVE

In assay [15] the target is Cytochrome P450 3A4 (Homo sapiens) (UniProt P08684). Briefly: qHTS Assay for Activators of Cytochrome P450 3A4 (AID 885). Further: nearly all actives have a fitted effect of over 65% in size. To be noted: recombinant CYP3A4, Luciferin-PPXE luminescence, 60 min; series mostly up to 57.1 µM. A digest of the protocol:
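Activators are scored by enhanced luminescence from CYP3A4 conversion of luciferin-PPXE (25uM, equal to KM) to luciferin, after 60 min at RT with an NADPH-regenerating system.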

Assay [16] addresses Cytochrome P450 2C9 (Homo sapiens) (UniProt P11712). Put plainly: qHTS Assay for Inhibitors and Substrates of Cytochrome P450 2C9 (AID 883). Further: on the % scale 0 is the no-effect control and ±100 the full control effect; nearly all actives have a fitted effect of over 60% in size. To be noted: recombinant CYP2C9, luciferin-H luminescence, 60 min; series mostly up to 57.1 µM. In short, it runs like this:
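Inhibition of CYP2C9 is scored as loss of luminescence, with 57uM sulphaphenazole defining 100% inhibition. Substrate Luciferin-H is used at 100uM, equal to its KM; enzyme at 10nM in 25mM KPO4, 60 min at 37C with NADPH regeneration.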

The target of assay [17] is Cytochrome P450 2D6 (Homo sapiens) (UniProt P10635). Briefly: qHTS Assay for Inhibitors and Substrates of Cytochrome P450 2D6 (AID 891).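 Further: luciferin methyl ether substrate demethylated by CYP2D6 with NADPH regeneration; on the % scale 0 is the no-effect control and ±100 the full control effect; nearly all actives have a fitted effect of over 60% in size.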 The settings on record: recombinant CYP2D6, luciferin-ME EGE luminescence; series mostly up to 57.1 µM. A digest of the protocol: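 Luminescent read-out of luciferin formed by 5 nM human CYP2D6 demethylating 30 uM Luciferin-ME EGE (Km level) over 60 min at room temperature after NADPH regeneration addition. Data normalized to full inhibition by 1.43 uM quinidine.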
Sequence of Cytochrome P450 2D6 (Homo sapiens) (P10635 whole entry, looked up): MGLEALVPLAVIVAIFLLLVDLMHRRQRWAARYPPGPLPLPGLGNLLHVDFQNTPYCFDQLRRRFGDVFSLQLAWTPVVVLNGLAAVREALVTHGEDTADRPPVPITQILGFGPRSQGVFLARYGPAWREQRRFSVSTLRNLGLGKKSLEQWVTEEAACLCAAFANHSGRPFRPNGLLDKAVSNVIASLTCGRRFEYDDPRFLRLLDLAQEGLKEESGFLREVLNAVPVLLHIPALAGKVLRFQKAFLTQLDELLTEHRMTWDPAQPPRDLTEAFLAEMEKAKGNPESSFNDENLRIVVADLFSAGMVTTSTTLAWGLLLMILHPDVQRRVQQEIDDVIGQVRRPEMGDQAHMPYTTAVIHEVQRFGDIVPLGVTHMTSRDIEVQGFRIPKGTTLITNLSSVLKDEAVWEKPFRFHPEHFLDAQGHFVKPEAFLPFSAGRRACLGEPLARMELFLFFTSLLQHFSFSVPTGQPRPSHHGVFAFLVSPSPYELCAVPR

For assay [18], the target named is Cytochrome P450 2C19 (Homo sapiens) (UniProt P33261). Briefly: qHTS Assay for Inhibitors and Substrates of Cytochrome P450 2C19 (AID 899). Further: on the % scale 0 is the no-effect control and ±100 the full control effect; nearly all actives have a fitted effect of over 60% in size. The settings on record: recombinant CYP2C19, luciferin-H EGE luminescence; series mostly up to 57.1 µM. A digest of the protocol:
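5nM enzyme + 10uM Luciferin-H EGE (=KM), 50mM KPO4; cpd pin-transferred, 10 min 37C; NADPH regen, 60 min 37C; stopped w/ luciferin detection reagent, 20 min; luminescence. Normalized to 57uM ketoconazole (AC100).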

Sequence of Cytochrome P450 3A4 (Homo sapiens) (P08684 whole entry, looked up): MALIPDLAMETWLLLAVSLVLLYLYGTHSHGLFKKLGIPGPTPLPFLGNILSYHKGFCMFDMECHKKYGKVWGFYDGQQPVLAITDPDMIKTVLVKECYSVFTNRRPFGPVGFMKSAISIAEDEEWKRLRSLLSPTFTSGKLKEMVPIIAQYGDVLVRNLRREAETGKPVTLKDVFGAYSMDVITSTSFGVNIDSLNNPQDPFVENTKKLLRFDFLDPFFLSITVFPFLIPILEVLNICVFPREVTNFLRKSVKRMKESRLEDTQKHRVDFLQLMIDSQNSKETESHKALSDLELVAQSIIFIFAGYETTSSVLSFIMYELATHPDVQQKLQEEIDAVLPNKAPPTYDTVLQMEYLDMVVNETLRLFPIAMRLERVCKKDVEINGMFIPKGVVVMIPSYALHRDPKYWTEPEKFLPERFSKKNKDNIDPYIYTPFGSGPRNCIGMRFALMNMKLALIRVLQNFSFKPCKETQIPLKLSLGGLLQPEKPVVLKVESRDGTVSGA
Sequence of Cytochrome P450 1A2 (Homo sapiens) (P05177 whole entry, looked up): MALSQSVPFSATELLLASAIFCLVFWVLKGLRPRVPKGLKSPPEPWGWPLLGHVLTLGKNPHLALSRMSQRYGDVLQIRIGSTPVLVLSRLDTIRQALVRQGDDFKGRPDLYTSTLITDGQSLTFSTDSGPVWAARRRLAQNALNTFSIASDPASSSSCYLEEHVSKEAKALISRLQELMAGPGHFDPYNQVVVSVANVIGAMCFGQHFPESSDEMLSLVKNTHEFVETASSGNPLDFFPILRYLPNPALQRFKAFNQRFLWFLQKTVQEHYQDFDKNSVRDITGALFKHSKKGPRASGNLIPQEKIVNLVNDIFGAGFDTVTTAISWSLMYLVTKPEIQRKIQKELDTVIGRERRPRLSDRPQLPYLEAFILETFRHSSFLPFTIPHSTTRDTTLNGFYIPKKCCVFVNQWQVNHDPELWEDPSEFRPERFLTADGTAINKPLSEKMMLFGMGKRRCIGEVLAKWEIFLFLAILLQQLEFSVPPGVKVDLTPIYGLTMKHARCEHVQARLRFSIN
Sequence of DNA dC->dU-editing enzyme APOBEC-3G (Homo sapiens) (Q9HC16 whole entry, looked up): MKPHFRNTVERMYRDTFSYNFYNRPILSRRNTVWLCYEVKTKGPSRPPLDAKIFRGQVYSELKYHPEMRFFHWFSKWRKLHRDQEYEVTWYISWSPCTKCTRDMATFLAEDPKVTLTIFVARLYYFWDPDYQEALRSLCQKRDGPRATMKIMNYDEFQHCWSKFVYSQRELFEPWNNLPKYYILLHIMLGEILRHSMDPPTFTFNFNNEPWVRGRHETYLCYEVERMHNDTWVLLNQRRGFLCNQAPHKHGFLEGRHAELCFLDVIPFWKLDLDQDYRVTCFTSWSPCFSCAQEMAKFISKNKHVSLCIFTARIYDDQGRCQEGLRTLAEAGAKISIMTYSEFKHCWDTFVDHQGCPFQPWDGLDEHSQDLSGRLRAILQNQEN
Sequence of Cytochrome P450 2C9 (Homo sapiens) (P11712 whole entry, looked up): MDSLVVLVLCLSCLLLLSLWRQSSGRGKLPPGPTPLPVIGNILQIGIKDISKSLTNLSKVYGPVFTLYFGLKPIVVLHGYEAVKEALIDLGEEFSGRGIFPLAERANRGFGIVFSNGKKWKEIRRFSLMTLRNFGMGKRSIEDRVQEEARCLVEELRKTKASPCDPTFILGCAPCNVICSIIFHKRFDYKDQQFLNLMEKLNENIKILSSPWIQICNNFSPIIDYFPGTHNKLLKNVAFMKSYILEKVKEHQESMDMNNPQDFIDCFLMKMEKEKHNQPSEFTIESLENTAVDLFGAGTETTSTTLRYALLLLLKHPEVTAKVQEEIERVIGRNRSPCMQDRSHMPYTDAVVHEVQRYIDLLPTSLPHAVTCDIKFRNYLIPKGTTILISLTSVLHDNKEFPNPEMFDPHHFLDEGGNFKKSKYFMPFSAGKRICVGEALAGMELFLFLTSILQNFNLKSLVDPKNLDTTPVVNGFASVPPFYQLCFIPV

For the compound `OCc1cc([C@@H](O)CNCCCCCCOCCCCc2ccccc2)ccc1O`, the activity change, negative = inhibition is 9.46% in assay [1] (at 38 µM (top of the series)) and -1.3% in [2] (at 38 µM (top of the series)). Also, in [3] (at 38 µM (top of the series)), the activity, negative = inhibition was -26.7%. Moreover, the Potency in assay [4] and in [5] was over 46 µM in each case. Besides, the Potency result in assay [6], in assay [7], in assay [8], in [9] and in assay [10] was “inactive” throughout.

For `CCCCNC(=O)[C@@H]1Cc2ccccc2N1C(=O)[C@H](N)CC`, the Potency in [11] is 20 µM (active); in [4] it was over 46 µM; in assay [5], over 46 µM. For the same compound, the Potency result in assay [6], in [12], in [8], in assay [9] and in assay [10] was “inactive” throughout.

With `NC(N)=NN=Cc1c(Cl)cccc1Cl`, the activity change, negative = inhibition is -2.9% in assay [1] (at 17.2 µM (top of the series)), 4.65% in assay [1] (at 38 µM (top of the series)), -0.975% in assay [2] (at 17.2 µM (top of the series)) and -1.48% in assay [2] (at 38 µM (top of the series)). Besides, the values for the activity, negative = inhibition in assay [3] (at 17.2 µM (top of the series)) and in assay [3] (at 38 µM (top of the series)) were 9.46% and -0.683%, respectively. Further, the Potency result in [6], in assay [7], in assay [14], in [8], in [9] and in assay [10] was “inactive” throughout. In addition, in assay [13], the call was inactive.

As to `COc1ccccc1NC(=O)Nc1nc(-c2cccnc2)nc2ccccc12`, the figures for the activity change, negative = inhibition in assay [1] (at 38 µM (top of the series)) and in assay [2] (at 38 µM (top of the series)) were 12.1% and 4.7%, respectively. The values for the Potency in assay [11], in assay [4] and in [5] were 2.51 µM (active), over 46 µM and over 46 µM, respectively. Further, in assay [3] (at 38 µM (top of the series)), the activity, negative = inhibition was 4.21%. For the same compound, the Potency entry in assay [6], in assay [7], in assay [15], in assay [14], in assay [9] and in [10] was “inactive” in each case. Also, in assay [13], the result was inactive.

As to `CCC(C)(C)C(=O)O[C@@H]1C[C@@H](C)C=C2C=C[C@H](C)[C@H](CC[C@@H]3C[C@@H](O)CC(=O)O3)[C@H]21`, the Potency in [4] and in [5] was over 46 µM in each case. In addition, the Potency result in assay [6], in [8], in assay [9] and in [10] was “inactive” throughout.

As to `CCCCC[C@H](O)/C=C/C1=C(CCCCCCC(=O)O)C(=O)CC1`, the activity change, negative = inhibition in assay [1] (at 17.2 µM (top of the series)) is -2.06%; in assay [9], 14% [at 6.83 µM]; in [10] it was -5.34% [at 3.88 µM]. In [3] (at 17.2 µM (top of the series)), the activity, negative = inhibition is 0.776%. Besides, the Potency in assay [4] is over 20.6 µM.

Turning to `NCCNS(=O)(=O)c1cccc2cnccc12`, the Potency entry in assay [11], in assay [6], in [7], in assay [15], in assay [14] and in assay [8] was “inactive” throughout. The Potency entry in assay [9] and in assay [10] was “inactive” in each case. In addition, the activity change, negative = inhibition in assay [2] (at 38 µM (top of the series)) is -13.5%. The Potency in assay [4] and in assay [5] was over 46 µM in each case. Further, the call in assay [13] was inactive.

For `CCCCOc1cc(C[C@@H]2CNC(=O)N2)ccc1OC`, the activity change, negative = inhibition in assay [1] (at 38 µM (top of the series)) is -11.4%; in [2] (at 38 µM (top of the series)), -19.1%. The Potency in [11] is 12.6 µM (active) and 10 µM (active); in assay [4] it was over 46 µM; in assay [5], over 46 µM. Further, the activity, negative = inhibition in assay [3] (at 38 µM (top of the series)) is 24.5%. Moreover, the Potency entry in assay [6], in [16], in assay [15], in assay [17], in assay [18] and in assay [14] was “inactive” each time. Besides, the Potency result in assay [8], in assay [9] and in assay [10] was “inactive” in each case. Also, in [13], the call was inactive.
